# Laboratory results as given in PubChem BioAssay (EPA / NIEHS).
# Several values for one entry are separate records, joined by “and”; a condition that tells them apart may be missing. Equal entries are not always repeated. Activity calls are given as the source filed them. The calls were made as follows: active = hit-call score of the fitted dose curve at least 0.9, where 1 is the maximum; inactive = score below 0.9.
# How the values were obtained:
# [1] = molecular target: Nuclear respiratory factor 1 (Homo sapiens) (UniProt Q16656); experiment: ATG_NRF1_CIS: Attagene CIS-FACTORIAL HepG2 Assay for human Nuclear Respiratory Factor 1 (NRF1) Orphan Gene (AID 2282987); conditions: HepG2 NRF1 cis-element reporter, Attagene multiplex; actives raise or lower the signal
# Nuclear respiratory factor 1 (Homo sapiens), sequence (Q16656 whole entry, looked up): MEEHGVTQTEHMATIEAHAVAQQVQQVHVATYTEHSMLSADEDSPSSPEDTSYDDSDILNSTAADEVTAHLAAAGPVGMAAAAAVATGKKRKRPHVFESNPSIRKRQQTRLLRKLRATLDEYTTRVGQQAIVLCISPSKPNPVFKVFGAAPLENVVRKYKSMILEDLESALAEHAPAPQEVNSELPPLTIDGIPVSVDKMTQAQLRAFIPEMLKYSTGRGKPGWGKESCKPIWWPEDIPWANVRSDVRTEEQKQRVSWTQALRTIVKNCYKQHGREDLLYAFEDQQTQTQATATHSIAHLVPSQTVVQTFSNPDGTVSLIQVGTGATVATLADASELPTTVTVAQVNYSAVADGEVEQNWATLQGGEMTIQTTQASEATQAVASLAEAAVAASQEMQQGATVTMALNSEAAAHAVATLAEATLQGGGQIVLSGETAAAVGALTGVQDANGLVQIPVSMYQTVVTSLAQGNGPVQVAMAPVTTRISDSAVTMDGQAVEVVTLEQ
# Procedure, shortened: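 Multiplexed cis-reporter assay, HepG2 cells, 24 h treatment. Total RNA → oligo(dT) RT → PCR with reporter-specific primers → 6-FAM primer extension → HpaI cut → CE. Bidirectional fit vs DMSO.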
# [2] = ATG_NFI_CIS: Attagene CIS-FACTORIAL HepG2 Assay for human Nuclear Factor I (NFI) (AID 2282989); conditions: HepG2 cis-regulatory reporter, NFI response element transcription; actives raise or lower the signal
# Procedure, shortened: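 HepG2, transient MRTU, 24 h exposure; RNA→cDNA→PCR→FAM label→HpaI→CE fluorescence. Bidirectional fit, DMSO = baseline.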
# [3] = molecular target: Myc proto-oncogene protein (Homo sapiens) (UniProt P01106); experiment: ATG_Myc_CIS: Attagene CIS-FACTORIAL HepG2 Assay for human Myelocytomatosis (Myc) Proto-Oncogene Transcription Factor (AID 2282990); conditions: HepG2, Attagene cis-reporter transcription factor activity; actives raise or lower the signal
# Myc proto-oncogene protein (Homo sapiens), sequence (P01106 whole entry, looked up, the tested form may be a part): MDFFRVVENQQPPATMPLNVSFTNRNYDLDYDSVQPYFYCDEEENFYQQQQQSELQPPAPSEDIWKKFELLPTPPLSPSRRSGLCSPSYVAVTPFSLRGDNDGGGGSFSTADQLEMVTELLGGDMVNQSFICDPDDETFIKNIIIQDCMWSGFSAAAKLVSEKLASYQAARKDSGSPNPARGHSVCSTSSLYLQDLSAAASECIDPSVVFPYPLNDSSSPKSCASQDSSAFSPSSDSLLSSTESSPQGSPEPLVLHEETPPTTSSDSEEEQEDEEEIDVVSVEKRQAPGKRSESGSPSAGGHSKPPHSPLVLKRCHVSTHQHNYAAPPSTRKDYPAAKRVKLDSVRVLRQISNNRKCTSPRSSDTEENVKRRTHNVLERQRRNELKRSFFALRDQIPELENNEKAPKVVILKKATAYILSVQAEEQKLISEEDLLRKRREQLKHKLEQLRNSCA
# Procedure, shortened: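 Read-out: fluorescent reporter mRNA fragments resolved by capillary electrophoresis after RT-PCR. Human HepG2 liver cells carried transfected cis-element reporter units and were dosed for 24 h. Gain or loss of signal fitted relative to DMSO baseline.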
# [4] = ATG_NF_kB_CIS: Attagene CIS-FACTORIAL HepG2 Assay for human Nuclear Factor Kappa B (NF-kB) (AID 2282991); conditions: HepG2 Attagene cis-factorial NF-kB reporter mRNA; actives raise or lower the signal
# Procedure, shortened: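 Transient MRTU transfection of human HepG2 liver cells → 24 h chemical exposure → total RNA, oligo(dT) RT → PCR, 6-FAM primer extension, HpaI digest 2 h 37 C → CE fragment analysis. Bidirectional fitting, DMSO negative control.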
# [5] = ATG_NRF2_ARE_CIS: Attagene CIS-FACTORIAL HepG2 Assay for human Nuclear Factor Erythroid 2 Related Factor 2 (NFR2) response to Antioxidant Response Elements (ARE) (AID 2282992); conditions: HepG2 Attagene ARE/NRF2 reporter, transcription factor activity; actives raise or lower the signal;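 as to AC50: reporter mRNA level measured by RT-PCR and capillary electrophoresis fluorescence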
# Procedure, shortened: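 Using transiently transfected HepG2 cells exposed for 24 h, reporter mRNA levels were determined by RT-PCR with fluorescent primer extension and capillary electrophoresis, analysed for gain or loss of signal against DMSO.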
# [6] = ATG_Oct_MLP_CIS: Attagene CIS-FACTORIAL HepG2 Assay for human Octamer-Binding Transcription Factor (Oct) (AID 2282993); conditions: HepG2 Attagene cis-factorial Oct reporter, mRNA; actives raise or lower the signal
# Procedure, shortened: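 Multiplexed cis-reporter assay in human liver HepG2 cells, 24 h incubation. Reporter RNA amplified and labelled, then resolved by capillary electrophoresis; DMSO serves as negative control and baseline.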
# [7] = molecular target: Cellular tumor antigen p53 (Homo sapiens) (UniProt P04637); experiment: ATG_p53_CIS: Attagene CIS-FACTORIAL HepG2 Assay for human p53 Transcription Factor (AID 2282994); conditions: HepG2 p53 cis-element reporter, Attagene mRNA; actives raise or lower the signal
# Cellular tumor antigen p53 (Homo sapiens), sequence (P04637 whole entry, looked up, the tested form may be a part): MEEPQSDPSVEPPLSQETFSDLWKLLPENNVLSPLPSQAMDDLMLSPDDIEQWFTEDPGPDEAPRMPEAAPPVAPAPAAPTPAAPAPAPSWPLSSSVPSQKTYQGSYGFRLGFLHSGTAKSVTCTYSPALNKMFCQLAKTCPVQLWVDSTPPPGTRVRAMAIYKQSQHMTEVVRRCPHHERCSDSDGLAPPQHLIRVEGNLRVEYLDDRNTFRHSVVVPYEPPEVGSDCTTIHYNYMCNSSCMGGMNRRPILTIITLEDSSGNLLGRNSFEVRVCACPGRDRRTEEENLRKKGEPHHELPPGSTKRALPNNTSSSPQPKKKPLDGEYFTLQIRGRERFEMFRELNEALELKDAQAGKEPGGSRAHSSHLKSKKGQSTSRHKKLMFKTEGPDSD
# Procedure, shortened: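 In HepG2 cells, reporter transcription units under cis-regulatory promoters were transiently introduced. Following 24 h treatment, RNA was processed to labelled, digested cDNA fragments read by capillary electrophoresis; fitting was bidirectional versus DMSO.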
# [8] = BSK_3C_TissueFactor: BioMAP Diversity Plus: 3C Assay for Tissue Factor Biomarker Activity (AID 2282997); conditions: BioMAP 3C HUVEC, tissue factor biomarker readout; actives raise or lower the signal
# Procedure, shortened: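 Readout: Tissue Factor ELISA. Cells: human primary umbilical vein endothelium. Time: 24 h after dosing. Analysis: bidirectional fit, DMSO baseline.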
# [9] = BSK_3C_uPAR: BioMAP Diversity Plus: 3C Assay for Urokinase-type plasminogen activator receptor (uPAR) Biomarker Activity (AID 2282998); conditions: BioMAP 3C HUVEC, uPAR biomarker ELISA; actives raise or lower the signal
# Procedure, shortened: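 Dose primary human umbilical vein endothelial cells, incubate 24 h, measure cell-surface uPAR by ELISA, then fit the signal in both directions against the DMSO negative control.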
# [10] = BSK_3C_VCAM1: BioMAP Diversity Plus: 3C Assay for Vascular cell adhesion molecule 1 (VCAM1) Biomarker Activity (AID 2282999); conditions: BioMAP 3C HUVEC, VCAM1 ELISA, cytokine-stimulated; actives raise or lower the signal
# Procedure, shortened: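 HUVEC primary cells, 24 h compound exposure; VCAM-1 by ELISA; gain/loss of signal fitted bidirectionally vs DMSO baseline.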
Compound,outcome [1],outcome [2],outcome [3],outcome [4],outcome [5],outcome [6],outcome [7],outcome [8],outcome [9],outcome [10],AC50 [2],AC50 [5],AC50 [7],AC50 [10],AC50 [1],AC50 [9],AC50 [8]
OCC(F)(F)C(F)(F)C(F)(F)C(F)(F)C(F)(F)C(F)F,inactive,inactive,inactive,inactive,inactive,inactive,inactive,inactive,inactive,inactive,–,–,–,–,–,–,–
CC(CCl)OP(=O)(OC(C)CCl)OC(C)CCl (stereo not given),inactive,inactive,inactive,inactive,inactive,inactive,inactive,inactive,inactive,inactive,–,–,–,–,–,–,–
N=C(N)C(F)(F)C(F)(F)C(F)(F)C(F)(F)C(F)(F)C(F)(F)C(F)(F)F,inactive,–,inactive,inactive,–,inactive,–,inactive,inactive,–,271 µM (active),125 µM (active),88.9 µM (active),24.1 µM (active) and 15 µM (active),–,–,–
FC(F)(F)C(F)(F)C(F)(F)N(C(F)(F)C(F)(F)C(F)(F)F)C(F)(F)C(F)(F)C(F)(F)F,inactive,inactive,inactive,inactive,inactive,inactive,inactive,inactive,inactive,inactive,–,–,–,–,–,–,–
FC(F)(F)C(F)(F)C(F)(F)C(F)(F)C(F)(F)C(F)(F)CC1CO1 (stereo not given),inactive,inactive,inactive,inactive,inactive,inactive,inactive,inactive,inactive,inactive,–,–,–,–,–,–,–
C#C[C@]1(O)CC[C@H]2[C@@H]3CCc4cc(OC)ccc4[C@H]3CC[C@@]21C,inactive,inactive,inactive,inactive,–,inactive,inactive,inactive,inactive,inactive,–,18 µM (active),–,–,–,–,–
O=C(O)C(F)(F)C(F)(F)OC(F)(F)F,inactive,inactive,inactive,inactive,inactive,inactive,inactive,inactive,inactive,inactive,–,–,–,–,–,–,–
OCC(F)(F)C(F)(F)C(F)(F)F,inactive,inactive,inactive,inactive,inactive,inactive,inactive,inactive,inactive,inactive,–,–,–,–,–,–,–
O=S(=O)(OCC(F)F)C(F)(F)F,inactive,inactive,inactive,inactive,inactive,inactive,inactive,inactive,inactive,inactive,–,–,–,–,–,–,–
O[Si](c1ccccc1)(c1ccccc1)c1ccccc1,–,–,inactive,inactive,–,inactive,inactive,inactive,–,inactive,100 µM (active),31.1 µM (active),–,–,100 µM (active),32.9 µM (active),–
Cc1ccc(S(=O)(=O)OCC(F)(F)C(F)(F)C(F)(F)C(F)(F)C(F)(F)C(F)F)cc1,inactive,inactive,inactive,inactive,inactive,inactive,inactive,inactive,inactive,inactive,–,–,–,–,–,–,–
O=C(O)C(F)(F)C(F)(F)C(F)F,inactive,inactive,inactive,inactive,inactive,inactive,inactive,inactive,inactive,inactive,–,–,–,–,–,–,–
C=C(C)C(=O)OCC(F)(F)C(F)(F)C(F)(F)F,inactive,inactive,inactive,inactive,inactive,inactive,inactive,inactive,inactive,inactive,–,–,–,–,–,–,–
O=C(O)C(F)(F)C(F)(F)C(F)(F)C(F)(F)F,inactive,inactive,inactive,inactive,inactive,inactive,inactive,inactive,inactive,inactive,–,–,–,–,–,–,–
O=S(=O)(OCCOC(F)(F)F)C(F)(F)F,inactive,inactive,inactive,inactive,inactive,inactive,inactive,inactive,inactive,inactive,–,–,–,–,–,–,–
Nc1ccc([N+](=O)[O-])cc1O,inactive,inactive,inactive,inactive,–,inactive,inactive,–,inactive,inactive,–,16.1 µM (active),–,–,–,–,20 µM (active)
O=P(O)(O)OCCC(F)(F)C(F)(F)C(F)(F)C(F)(F)C(F)(F)C(F)(F)F,inactive,inactive,inactive,inactive,inactive,inactive,inactive,inactive,inactive,inactive,–,–,–,–,–,–,–
FC(F)(F)C(F)(F)C(F)(F)C(F)(F)C(F)(F)C(F)(F)CCS,inactive,inactive,inactive,inactive,inactive,inactive,inactive,inactive,inactive,inactive,–,–,–,–,–,–,–
O=C(O)C(F)(F)C(F)(F)F,inactive,inactive,inactive,inactive,inactive,inactive,inactive,inactive,inactive,inactive,–,–,–,–,–,–,–
COC(=O)CCC(F)(F)C(F)(F)C(F)(F)C(F)(F)F,inactive,inactive,inactive,inactive,inactive,inactive,inactive,inactive,inactive,inactive,–,–,–,–,–,–,–
